# Measured values from PubChem BioAssay.
# Active and inactive are the calls of the source. Unless noted, the rule behind the calls is not given here.
# Experiments:
# [1] = compound effects on lung adenocarcinoma cell viability – A549, calcein-AM fluorescence, 48 h, basal, profiling panel (AID 1162); conditions: higher = more signal; note: test concentration not given here
# [2] = compound effects on differentiated 3T3-L1 adipocyte viability – cell-based, 3T3-L1 adipocytes, calcein-AM fluorescence, 48 h, basal, profiling panel (AID 1163); conditions: 3T3-L1 adipocytes viability, higher = more signal; note: test concentration not given here
# [3] = compound effects on hepatocellular carcinoma cell viability – HepG2, calcein-AM fluorescence, 48 h, basal, profiling panel (AID 1164); conditions: higher = more signal; note: test concentration not given here
# [4] = compound effects on multiple myeloma cell viability – MM1S, calcein-AM fluorescence, 48 h, basal, profiling panel (AID 1165); conditions: higher = more signal; note: test concentration not given here
# [5] = calcein-AM signal in unstimulated myeloma cells – cell-based, calcein-AM fluorescence, 48 h, PK04 Diversity Set, profiling panel (AID 1166); conditions: RPMI8226 myeloma viability, higher = more signal;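 note: cells grown under basal conditions without added stimulus; test concentration not given here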
# [6] = JC-1 mitochondrial signal, unstimulated HepG2 cells – cell-based, JC-1 fluorescence, 24 h, 100 nL compound, profiling panel (AID 1167); conditions: HepG2 mitochondrial potential, higher = more signal; note: test concentration not given here
# [7] = JC-1 mitochondrial signal, unstimulated adipocytes – cell-based, JC-1 fluorescence, 3T3-L1 adipocytes, 24 h, 100 nL compound, profiling panel (AID 1168); conditions: JC-1 mitochondrial fluorescence, higher = more signal, called active from +8 up or from −8 down; note: test concentration not given here
# [8] = JC-1 mitochondrial signal, unstimulated myeloma cells – cell-based, JC-1 fluorescence, RPMI8226, 24 h, 100 nL compound, profiling panel (AID 1169); conditions: JC-1 mitochondrial potential fluorescence, higher = more signal; note: test concentration not given here
# [9] = JC-1 mitochondrial signal, unstimulated MM1S myeloma – cell-based, JC-1 fluorescence, 24 h, 100 nL compound, profiling panel (AID 1170); conditions: MM1S mitochondrial potential, higher = more signal; note: test concentration not given here
# [10] = resazurin metabolic signal in A549 cells – cell-based, resazurin fluorescence, 24 h, PK04 Diversity Set, profiling panel (AID 1171); conditions: A549 viability, higher = more signal, called active from +8 up or from −8 down; note: test concentration not given here
# [11] = resazurin metabolic signal in HepG2 cells – cell-based, resazurin fluorescence, 24 h, PK04 Diversity Set, profiling panel (AID 1172); conditions: HepG2 viability, higher = more signal; note: test concentration not given here
# [12] = budding yeast growth changes without added modifier – OD600, strain BY4716, 24 h, basal condition, primary screen (AID 1173); conditions: S. cerevisiae BY4716 growth, OD600, 24 h; higher = more signal, called active from +8 up or from −8 down
# [13] = viability profiling in MM1S myeloma cells – cell-based, resazurin fluorescence, basal, 24 h, PK04 Diversity Set, profiling panel (AID 1174); conditions: higher = more signal, called active from +8 up or from −8 down; note: test concentration not given here
# [14] = target: Dihydroorotate dehydrogenase (quinone), mitochondrial (Plasmodium falciparum (isolate 3D7)) (UniProt Q08210); experiment: inhibition of P. falciparum DHODH – biochemical, C-terminal His tag, absorbance 600 nm, primary screen (AID 1175); conditions: PfDHODH enzyme, DCIP absorbance 600 nm; higher = more signal, called active from +8 up or from −8 down;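 note: recombinant parasite enzyme with a five histidine tag at its C terminus; test concentration not given here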
# Chain of Dihydroorotate dehydrogenase (quinone), mitochondrial (Plasmodium falciparum (isolate 3D7)) (Q08210 whole entry, looked up): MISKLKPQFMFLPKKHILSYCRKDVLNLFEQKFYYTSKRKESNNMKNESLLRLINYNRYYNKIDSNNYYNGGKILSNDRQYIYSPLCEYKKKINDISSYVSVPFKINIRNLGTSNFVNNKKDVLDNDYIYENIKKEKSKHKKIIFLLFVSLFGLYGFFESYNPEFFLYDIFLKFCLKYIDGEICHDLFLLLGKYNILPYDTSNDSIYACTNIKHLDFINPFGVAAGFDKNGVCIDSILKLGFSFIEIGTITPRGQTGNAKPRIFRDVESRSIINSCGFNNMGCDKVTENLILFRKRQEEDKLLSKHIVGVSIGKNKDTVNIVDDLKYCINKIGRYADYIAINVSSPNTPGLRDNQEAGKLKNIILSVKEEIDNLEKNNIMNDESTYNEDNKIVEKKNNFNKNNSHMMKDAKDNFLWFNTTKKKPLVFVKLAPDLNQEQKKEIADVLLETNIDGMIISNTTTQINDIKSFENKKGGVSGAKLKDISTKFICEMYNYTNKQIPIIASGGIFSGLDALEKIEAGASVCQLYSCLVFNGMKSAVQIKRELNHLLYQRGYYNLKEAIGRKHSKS
# [15] = inhibition of PAO1 biofilm formation – strain PAO1, LB-PBS medium, absorbance 600 nm, primary screen (AID 1176); note: test concentration not given here; conditions: P. aeruginosa PAO1 growth/biofilm, A600, 12 h; higher = more signal
# [16] = growth modulation of vineyard yeast isolate – strain RM11-1a, OD600, basal, 24 h, primary screen (AID 1177);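 note: cultures grown under basal conditions with no added stressor; test concentration not given here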; conditions: S. cerevisiae RM11-1a growth, OD600, 24 h; higher = more signal, called active from +8 up or from −8 down
# [17] = growth of efflux-deficient E. coli DRC39 – strain DRC39, OD650, 24 h, E. coli filamentation inducers, primary screen (AID 1178);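 note: growth measured as culture turbidity by optical density at 650 nm; test concentration not given here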; conditions: E. coli DRC39 acrAB, higher = more signal, called active from +8 up or from −8 down
# [18] = growth of efflux-deficient E. coli DRC39 – strain DRC39, OD650, 48 h, E. coli filamentation inducers, primary screen (AID 1179);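 note: screen aims at cell division blockers that make cells filament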; conditions: E. coli DRC39 delta-acrAB growth, higher = more signal, called active from +8 up or from −8 down
# [19] = viability profiling in RPMI8226 myeloma cells – cell-based, resazurin fluorescence, basal, 24 h, PK04 Diversity Set, profiling panel (AID 1180); conditions: higher = more signal;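 note: RPMI8826 multiple myeloma cell line at 5000 cells per well; test concentration not given here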
# [20] = target: E3 ubiquitin-protein ligase XIAP (Homo sapiens) (UniProt P98170); experiment: small molecules binding XIAP protein – biophysical, small-molecule microarray, fluorescence 635 nm, primary screen (AID 1181); conditions: higher = more signal;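 note: score merges 667 nm emission and signal to noise over triplicate slides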
# Chain of E3 ubiquitin-protein ligase XIAP (Homo sapiens) (P98170 whole entry, looked up): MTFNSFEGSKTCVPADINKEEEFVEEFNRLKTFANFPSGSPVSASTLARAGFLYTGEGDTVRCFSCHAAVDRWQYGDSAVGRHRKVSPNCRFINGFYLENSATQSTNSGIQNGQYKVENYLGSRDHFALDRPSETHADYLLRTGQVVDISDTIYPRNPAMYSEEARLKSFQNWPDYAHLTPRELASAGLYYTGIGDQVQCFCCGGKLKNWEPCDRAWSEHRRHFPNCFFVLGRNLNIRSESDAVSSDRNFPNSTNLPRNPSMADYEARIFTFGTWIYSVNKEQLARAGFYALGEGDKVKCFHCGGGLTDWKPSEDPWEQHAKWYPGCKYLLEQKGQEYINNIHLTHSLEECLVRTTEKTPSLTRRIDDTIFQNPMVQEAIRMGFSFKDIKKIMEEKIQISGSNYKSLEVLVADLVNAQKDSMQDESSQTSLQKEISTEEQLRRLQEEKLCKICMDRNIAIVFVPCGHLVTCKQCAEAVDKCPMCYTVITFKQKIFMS
SMILES,z-score [1],z-score [2],z-score [3],z-score [4],z-score [5],z-score [6],z-score [7],z-score [8],z-score [9],z-score [10],z-score [11],z-score [12],z-score [13],composite z-score [14],z-score [15],z-score [16],z-score [17],z-score [18],z-score [19],composite z-score [20]
CCOC(=O)[C@H](CC(C)C)NC(=O)CCC1CC(OC(=O)NCCc2ccc(F)cc2)CC2(CCCC(COC(=O)NCCCN3CCCC3=O)O2)O1 (stereo not given in full),0.332,-1.03,0.0317,-0.528,-1.8,-0.556,-0.139 (inactive),-0.912,0.131,0.601 (inactive),0.653,-0.796 (inactive),0.469 (inactive),0.0102 (inactive),0.909 (inactive),-0.129 (inactive),0.698 (inactive),-0.405 (inactive),1.32,-0.179
COc1ccc(O[C@H]2C=C[C@@H](c3ccccc3)O[C@@H]2CO)cc1,0.109,0.0705,-0.27,-0.307,-0.0698,0.194,-0.637 (inactive),0.362,-0.42,-0.521 (inactive),0.121,-4.83 (inactive),0.222 (inactive),-0.163 (inactive),0.438 (inactive),0.0505 (inactive),0.137 (inactive),-0.447 (inactive),-0.5,-0.042
COc1ccc2c(c1)O[C@@H](c1cccc(C(F)(F)F)c1)[C@H](O)C2=O,0.759,-0.941,-0.294,-0.277,1.29,-1.25,0.0155 (inactive),-0.239,-0.724,-0.536 (inactive),0.669,-14.3 (active),-0.104 (inactive),-0.445 (inactive),0.699 (inactive),-1.04 (inactive),1.23 (inactive),1.34 (inactive),0.8,0.0223
O=C1[C@H]2[C@H]3[C@H](O)[C@H](O)CC(=NO[C@@H]4O[C@H](CO)[C@@H](O)[C@H](O)[C@H]4O)[C@H]3CC[C@H]2C(=O)N1C[C@@H]1CCCO1,0.676,-0.568,0.184,0.7,0.269,0.607,0.572 (inactive),0.39,-1.13,-0.6 (inactive),0.724,0.628 (inactive),-1.45 (inactive),-0.595 (inactive),-0.355 (inactive),0.855 (inactive),0.42 (inactive),0.595 (inactive),-0.39,0.127
COc1ccc(COC(=O)NN=C2C[C@@H](O)[C@@H](O)[C@@H]3[C@@H]4C(=O)N(Cc5ccccc5)C(=O)[C@@H]4CC[C@@H]23)cc1,-0.178,-0.641,-0.13,0.458,1.61,0.335,-0.289 (inactive),0.76,-1.46,0.399 (inactive),1.13,0.18 (inactive),0.259 (inactive),0.207 (inactive),0.0335 (inactive),0.325 (inactive),0.918 (inactive),0.935 (inactive),1.12,-0.102
